Data from PubChem BioAssay AID1851 (National Center for Advancing Translational Sciences (NCATS), 2009).
Hit rate of the full screen: of about 16,000 compounds, about 2,600 (16%) were called active. Inconclusive results (about 20%) are left out. Calls come from the whole dose curve; as a rule, active = well fitted curve in the direction sought with a large enough effect; inconclusive = small, poorly fitted or top-dose-only effect, or effect the other way; inactive = no such curve, though single readings can be large or run the other way. Not all results are given here.
% is set by controls: 0 for no effect and ±100 for the full control effect.

Each molecule was assayed against Cytochrome P450 2D6 (Homo sapiens) (UniProt P10635) (assay: Cytochrome panel assay with activity outcomes). Settings: recombinant CYP, pro-luciferin dealkylation, luminescence, p450-cyp2d6; series mostly up to 57.1 µM.
Sequence of Cytochrome P450 2D6 (Homo sapiens) (P10635 whole entry, looked up): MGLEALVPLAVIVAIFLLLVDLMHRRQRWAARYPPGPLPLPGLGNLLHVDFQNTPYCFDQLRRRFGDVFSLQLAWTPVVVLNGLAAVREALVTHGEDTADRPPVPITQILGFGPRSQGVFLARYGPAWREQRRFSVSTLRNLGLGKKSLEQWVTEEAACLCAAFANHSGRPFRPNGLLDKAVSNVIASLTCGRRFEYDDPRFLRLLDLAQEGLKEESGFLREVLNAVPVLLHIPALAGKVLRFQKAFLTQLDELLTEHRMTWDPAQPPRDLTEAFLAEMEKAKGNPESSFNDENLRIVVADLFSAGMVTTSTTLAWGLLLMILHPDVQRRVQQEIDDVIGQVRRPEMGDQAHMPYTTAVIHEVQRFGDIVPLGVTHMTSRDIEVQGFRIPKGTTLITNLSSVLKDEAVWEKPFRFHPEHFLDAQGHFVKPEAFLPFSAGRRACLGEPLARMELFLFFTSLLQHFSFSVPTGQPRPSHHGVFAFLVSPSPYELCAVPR
With `CCOC(=O)C(C)Sc1ncc(OC)c(Sc2ccc(Cl)cc2)n1` (centres undefined) the AC50 was “inactive”. With `CCOc1ccc(NC(=O)CSc2nc(C)c3c(c2C#N)CCCC3)cc1` the AC50 was “inactive”. For `O=C(CN1CCCCC1)Nc1nnc(-c2ccc([N+](=O)[O-])cc2)s1`, the AC50 was “inactive”. `CC(C)Oc1ccc(CNC(=O)CC(c2ccccc2)c2cc(Cl)ccc2O)cc1` (centres undefined) was tested, and the AC50 was 14.1 µM (active). For `O=C(c1ccc([N+](=O)[O-])cc1)n1nc(-c2ccccc2)nc1NCc1ccccc1`, the AC50 was “inactive”. In the case of `N#CCCn1c(=O)cnc2cnc(N3CCOCC3)nc21`, the AC50 is reported as “inactive”. In the case of `CCn1cc(C(=O)NCC(=O)OC)c2cc(OC)c(OC)cc2c1=O`, the AC50 is reported as “inactive”. For `CC(=O)C1=C(NC(=O)c2ccc(F)cc2)CC2C1C2(C)C` (centres undefined), the AC50 was “inactive”. For `CCOC(=O)N/N=C1/C[C@@H](O)[C@@H](O)[C@@H]2[C@@H]3C(=O)N(c4cccc(Oc5ccccc5)c4)C(=O)[C@H]3CC[C@H]12`, the activity, negative = inhibition was 2.57% [at 11.4 µM] (inactive). `COc1ccc(C(=O)CCN(C)C)c2ccccc12` was tested, and the activity, negative = inhibition was -4.14% [at 11.4 µM] (inactive). With `Cc1cc2nnc(SCC(=O)OC(C)C)n2c2ccccc12` the AC50 was “inactive”. `COC(=O)[C@@]1(Cc2ccc(OC)cc2)[C@@H]2C(=CC(=O)[C@H]2CC(=O)C(=O)N2CCCC2)CN1C(=O)c1ccccc1` was tested, and the AC50 was “inactive”. `COCCNC(=O)c1onc(CSc2ccccc2F)c1C(=O)O` was tested, and the AC50 was “inactive”. In the case of `C[C@](O)(c1ccccc1)c1nccc2ccccc12`, the activity, negative = inhibition is reported as -11.5% [at 11.4 µM] (inactive). `Cc1ccc(-n2c(-c3cc(C)n(C)n3)n[nH]c2=S)cc1` was tested, and the AC50 was “inactive”. With `COC(=O)c1ccccc1NC(=O)C(CCS(C)(=O)=O)NC(C)=O` (centres undefined) the AC50 was “inactive”. With `Cc1ccc(S(=O)(=O)O[C@@H]2[C@H]([C@@H]3COC(C)(C)O3)O[C@H]3OC(C)(C)O[C@@H]32)cc1` the activity, negative = inhibition was 5.58% [at 11.4 µM] (inactive). For `CN(C)c1ccc(-c2nc(-n3ccnc3)c3ccccc3n2)cc1`, the AC50 was 7.94 µM (active). In the case of `CCNc1ncc2nc(-c3cccs3)c(=O)n(CCC#N)c2n1`, the AC50 is reported as 1.26 µM (active). With `O=C(NCCCN1CCN(c2ccccc2F)CC1)C1CCC(=O)N1C1CCCCC1` (centres undefined) the AC50 was “inactive”. `NS(=O)(=O)c1cc(C(=O)O)cc(N2CCCC2)c1Oc1ccccc1` was tested, and the AC50 was “inactive”. `Cc1cccc(Nc2ccccc2C(=O)O)c1C` was tested, and the AC50 was “inactive”. For `Cn1cnc([N+](=O)[O-])c1SCC(=O)O`, the activity, negative = inhibition was -1.18% [at 11.4 µM] (inactive). With `COc1ccc(-c2nc(C(=O)N3CCN(C)CC3)sc2-c2ccc(OC)cc2)cc1` the AC50 was “inactive”. `Cc1ccccc1N(C(=O)Cc1cccs1)C(C(=O)NCC1CCCO1)c1cccnc1` (centres undefined) was tested, and the AC50 was “inactive”. `NC(=O)C1CCN(C(=O)CN2C(=O)c3ccccc3S2(=O)=O)CC1` was tested, and the AC50 was “inactive”. With `CCOC(=O)c1c(C)n(C)c2ccc(OC)c(NS(=O)(=O)c3ccc(Cl)s3)c12` the AC50 was “inactive”. `Cc1cnc(CNc2ccnc(-c3c(C)noc3C)n2)cn1` was tested, and the AC50 was “inactive”. `CC1=CC(C)(C)N(C)C(=O)N1c1ccc(Cl)cc1` was tested, and the AC50 was “inactive”. `Cc1nnc(SCC(=O)Nc2nccs2)[nH]c1=O` was tested, and the AC50 was “inactive”. With `COC(=O)CSc1nnc(-c2ccccc2OC)n1-c1ccc(C)cc1` the AC50 was “inactive”. `CCOc1nc(N2CCCCC2)nc(-n2cc(-c3ccccc3)nn2)n1` was tested, and the AC50 was “inactive”. With `CCOC(=O)c1c(NC(=O)Nc2ccccc2)sc(C)c1C` the AC50 was “inactive”. With `COC(=O)c1ccc(CCc2cc(O)ccc2O)cc1` the activity, negative = inhibition was 7.07% [at 11.4 µM] (inactive). For `CSc1ccc(NC(=O)NCCN2CCc3ccccc3C2)cc1`, the AC50 was 5.01 µM (active). For `O=C1C=C(NCCN2CCOCC2)CC(c2ccccc2)C1` (centres undefined), the AC50 was “inactive”. For `N#C/C(=C/c1cccc(C(F)(F)F)c1)c1nc(CCN2C(=O)c3ccccc3C2=O)cs1`, the AC50 was “inactive”. `COc1ccc(NC(=O)N2CCC3(CC2)CCN(C(=O)c2ccco2)CC3)cc1` was tested, and the AC50 was “inactive”. `CC(=O)c1cc(C#N)c(Oc2cccc(C(F)(F)F)c2)nc1C` was tested, and the AC50 was “inactive”. For `Cc1nn(-c2ccccc2)c2c1C(c1ccc(O)c(O)c1)N1C(=N2)C(Nc2ccccc2)=Nc2ccccc21` (centres undefined), the AC50 was “inactive”. For `CCOc1cc(NC(=O)C2CCCCC2)c(OCC)cc1NC(=O)c1ccco1`, the AC50 was “inactive”. In the case of `NS(=O)(=O)c1ccc(NC(=O)Nc2cccc3ccccc23)cc1`, the activity, negative = inhibition is reported as -5.78% [at 11.4 µM] (inactive). For `CN[C@@H]1NC(=O)c2ccccc2N1Cc1ccc(F)cc1`, the activity, negative = inhibition was 10.6% [at 11.4 µM] (inactive). In the case of `O=C(NNC(=S)Nc1ccccc1)C1CC1`, the AC50 is reported as “inactive”. With `O=C(Nc1ccccc1[N+](=O)[O-])C1C(c2ccccc2)=C1c1ccccc1` the AC50 was “inactive”. `O=C(Nc1cc(C(F)(F)F)ccc1N1CCCCC1)c1ccc(Br)o1` was tested, and the AC50 was “inactive”. `CCCCn1nc2cc(C(=O)NCc3ccc(C(F)(F)F)cc3C(F)(F)F)ccc2c1OCC` was tested, and the AC50 was “inactive”. For `COCCn1c(=O)c(-c2ccccc2)nc2cnc(Nc3ccccc3)nc21`, the AC50 was “inactive”. With `Cc1cc(=O)n2c3ccccc3n(CC(O)CN3CCCCC3)c2c1C#N` (centres undefined) the AC50 was 8.91 µM (active). For `COc1ccc(CNc2ncnc3ccc(-c4ccccc4CN(C)C)cc23)c(OC)c1`, the AC50 was 1.26 µM (active). For `Cc1cc(-c2c(C)[nH]n(-c3ccccc3)c2=O)n(-c2ccccc2)n1`, the AC50 was “inactive”. With `O=S(=O)(NCc1cc(-c2ccccc2Cl)no1)c1ccc(Cl)cc1` the AC50 was 12.6 µM (active). In the case of `O=S(=O)(c1ccccc1)N1CCC2(CCCN(Cc3ccncc3)C2)CC1`, the AC50 is reported as 1 µM (active). With `CC(=O)c1cc2c(cc1NC(=O)CCCC(=O)O)OCO2` the AC50 was “inactive”. For `Nc1ncnc(N(c2ccccc2)C2CCCCC2)c1[N+](=O)[O-]`, the AC50 was “inactive”. For `CN1CCN(c2ccnc(-c3ccc(N(C)C)cc3)n2)CC1`, the AC50 was “inactive”. `CC(=O)c1cn(CC(=O)Nc2c(C)cccc2C)c2ccccc12` was tested, and the AC50 was 7.94 µM (active). In the case of `CS(=O)(=O)N1CCC2(CCN(c3cccc(-c4ccccc4)c3)CC2)CC1`, the AC50 is reported as “inactive”. For `COc1cccc(CNc2ccc(F)c(Cl)c2)c1O`, the AC50 was “inactive”. With `C[C@@H](c1ccccc1)N1C(=O)[C@H]2[C@H]3[C@H](O)[C@H](O)C/C(=N/OC[C@@H](O)COCc4ccco4)[C@@H]3CC[C@@H]2C1=O` the activity, negative = inhibition was 3.23% [at 11.4 µM] (inactive). `CC(C)OC(=O)C(C)(C)Oc1ccc(C(=O)c2ccc(Cl)cc2)cc1` was tested, and the AC50 was “inactive”. For `COCC(=O)N1CCC2(CCN(Cc3ccncc3)CC2)CC1`, the AC50 was 6.31 µM (active). For `CN1CC[C@@]2(CCCN(C(=O)c3cc(C(F)(F)F)cc(C(F)(F)F)c3)C2)C1`, the AC50 was “inactive”. `c1ccc2c(c1)CCCc1cc(NCCN3CCOCC3)nnc1-2` was tested, and the AC50 was “inactive”. For `COc1c(N2CCN(C(=S)Nc3ccc(F)cc3)C(C)C2)c(F)cc2c(=O)c(C(=O)O)cn(C3CC3)c12` (centres undefined), the AC50 was “inactive”. For `O=C(NNC(=O)C1CCN(S(=O)(=O)c2ccc(Cl)cc2)CC1)c1ccc(Cl)cc1`, the AC50 was “inactive”. `CCOC(=O)c1cnc2c(cnn2C)c1NCCCN(C)C` was tested, and the AC50 was “inactive”. For `COc1ccccc1CNc1ncnc2ccc(-c3ccoc3)cc12`, the AC50 was 3.16 µM (active). With `O=C(Nc1ccc(Oc2ccccc2)cc1)C1CCN(c2c3c(nc4ncnn24)CCC3)CC1` the AC50 was 12.6 µM (active). In the case of `CCOc1ccccc1NC(=O)CSc1nnc(-c2cnccn2)n1C`, the AC50 is reported as 12.6 µM (active). With `CCn1c(SCC(=O)Nc2ccccc2C(=O)OC)nnc1-c1ccc(N)cc1` the AC50 was “inactive”. For `NC1(C(=O)O)C[C@@H](C(=O)O)[C@H](C(=O)O)C1`, the AC50 was “inactive”. With `N#CC(c1ccccn1)(c1ncc(C(F)(F)F)cc1Cl)N1CCOCC1` (centres undefined) the AC50 was “inactive”. `CC[C@](N)(C(=O)O)C(C)C` was tested, and the activity, negative = inhibition was 10.5% [at 11.4 µM] (inactive). In the case of `O=C(Nc1cnn(Cc2ccc(Cl)cc2)c1)c1ccc([N+](=O)[O-])cc1`, the AC50 is reported as “inactive”. With `Nc1cc(-c2nn[nH]n2)ccc1F` the AC50 was “inactive”. In the case of `CS(=O)(=O)c1ccc(Cn2c3c(c4cc(F)cc(F)c42)CCC[C@H]3CC(=O)O)cc1`, the AC50 is reported as “inactive”. `C=C(C)C1CC=C(C)/C(=N/NC(=O)c2ccc(NC(=O)c3cccc(C)c3)cc2)C1` (centres undefined) was tested, and the AC50 was “inactive”. With `CCCc1cc(C(=O)Cc2nc3ccccc3s2)c(O)cc1O` the AC50 was 1.41 µM (active). In the case of `CCOC(=O)CCN1C(=O)[C@H]2[C@H]3[C@H](O)[C@H](O)C/C(=N/O[C@@H]4O[C@@H](COC(C)=O)[C@@H](OC(C)=O)[C@@H](OC(C)=O)[C@H]4OC(C)=O)[C@@H]3CC[C@@H]2C1=O`, the AC50 is reported as 3.16 µM (active). For `CC(/C=C1\N=C(SCc2ccccc2Cl)SC1=O)=C\c1ccccc1`, the AC50 was “inactive”. In the case of `Cc1nc2c(O)cccc2c(=O)[nH]1`, the AC50 is reported as 12.6 µM (active). `COc1ccc([N+](=O)[O-])cc1NC1C2CC3CC(C2)CC1C3` (centres undefined) was tested, and the AC50 was “inactive”. `O=C(Nc1cccc2cccnc12)[C@@H]1[C@@H](C(=O)O)[C@H]2CC[C@@H]1O2` was tested, and the activity, negative = inhibition was 5.88% [at 11.4 µM] (inactive). `Nc1ccc(S(=O)(=O)Nc2nccs2)cc1` was tested, and the AC50 was “inactive”. In the case of `O=C(c1ccccc1)c1ccc2n1CC[C@H]2C(=O)O`, the AC50 is reported as “inactive”. `Cc1nc2ncnn2c(C)c1CCC(=O)NCc1ccccc1` was tested, and the AC50 was “inactive”. In the case of `CN1CCCC2(CCN(C(=O)c3cc(C(F)(F)F)cc(C(F)(F)F)c3)CC2)C1`, the AC50 is reported as “inactive”. With `C[C@@H]1C(=O)N(C)C(=O)c2nc[nH]c21` the AC50 was “inactive”. With `O=S(=O)(c1ccccc1)N1CCC2(CCCN(C(c3ccccc3)c3ccccc3)C2)CC1` the AC50 was 0.501 µM (active). `CSc1ccc(NC(=O)Nc2cc(C)ccn2)cc1` was tested, and the activity, negative = inhibition was -10.4% [at 11.4 µM] (inactive). For `NCCCCCC(=O)O`, the AC50 was “inactive”. For `COc1ccccc1N1CCN(C[C@@H]2CN3C(=O)N(C)c4ccccc4C3=N2)CC1`, the AC50 was “inactive”. For `Cc1ccc(CCNC(=O)C2CC(c3ccccc3[N+](=O)[O-])=NO2)cc1` (centres undefined), the AC50 was 2.51 µM (active).
